# GLS inh: qHTS for Inhibitors of Glutaminase (GLS); Glutaminase kidney isoform, mitochondrial (Homo sapiens), O94925; GLS enzymatic activity, qHTS titration; Potency, µM (top dose mostly 45.5 µM), without a hit: top-dose activity change, negative = inhibition, actives largely listed as inhibitors; hit rate 0.21% among 410,000; further: potency means the concentration at half of the fitted maximal effect
#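 hKGA in 45 mM KH2PO4 (pH 8.2), 0.02% Tween-20 with compound, then 1mM L-Glutamine (stock as added) plus glutamate oxidase/HRP/Amplex red coupling mix. Fluorescence read initially and after 30 min at RT; signal change reflects glutamate formation.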
# VDR inh: Inhibitors of the vitamin D receptor (VDR): qHTS; Vitamin D3 receptor (Homo sapiens), P11473; VDR-SRC2-3 peptide fluorescence polarization, 2 h; Potency, µM, for the others: max response, negative = inhibition, actives largely listed as inhibitors; hit rate 0.93% among 400,000; further: potency means the concentration at half of the fitted maximal effect
#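 Compounds are added to VDR with labelled SRC2-3 coactivator peptide and held 2 h at room temperature. Inhibition of the VDR–peptide interaction is then read as a change in fluorescence polarization.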
# PI4K2A inh: qHTS for small molecular inhibitors of PI4K2A; activity change, negative = inhibition, % at 76.9 µM; hit rate 0.13% among 420,000; purified PI4K2A, ADP-Glo luminescence, 1 h; stronger effect = lower value; in the data active means activity change below about -50%; inconclusive means mostly about -30% to -49%;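 further: -100% = wells without enzyme as full effect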
#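 Compounds are screened against recombinant PI4K2A using PI as substrate and ATP, the latter dispensed at 300 microM. Reactions run one hour at ambient temperature before ADP-Glo detection; full inhibition defined by wells lacking enzyme.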
# KAT2A inh: qHTS Assay for Inhibitors of GCN5L2. Histone acetyltransferase KAT2A (Homo sapiens), Q92830. GCN5L2 HAT assay, ThioGlo1 CoA-SH fluorescence. Potency, µM (doses to about 58.9 µM), inactives show at the highest dose activity change, negative = inhibition, hits mostly inhibitors. hit rate 0.21% among 390,000. AID 504327, 2011; further: potency means the concentration at half of the fitted maximal effect
# Target sequence (Q92830 whole entry, looked up): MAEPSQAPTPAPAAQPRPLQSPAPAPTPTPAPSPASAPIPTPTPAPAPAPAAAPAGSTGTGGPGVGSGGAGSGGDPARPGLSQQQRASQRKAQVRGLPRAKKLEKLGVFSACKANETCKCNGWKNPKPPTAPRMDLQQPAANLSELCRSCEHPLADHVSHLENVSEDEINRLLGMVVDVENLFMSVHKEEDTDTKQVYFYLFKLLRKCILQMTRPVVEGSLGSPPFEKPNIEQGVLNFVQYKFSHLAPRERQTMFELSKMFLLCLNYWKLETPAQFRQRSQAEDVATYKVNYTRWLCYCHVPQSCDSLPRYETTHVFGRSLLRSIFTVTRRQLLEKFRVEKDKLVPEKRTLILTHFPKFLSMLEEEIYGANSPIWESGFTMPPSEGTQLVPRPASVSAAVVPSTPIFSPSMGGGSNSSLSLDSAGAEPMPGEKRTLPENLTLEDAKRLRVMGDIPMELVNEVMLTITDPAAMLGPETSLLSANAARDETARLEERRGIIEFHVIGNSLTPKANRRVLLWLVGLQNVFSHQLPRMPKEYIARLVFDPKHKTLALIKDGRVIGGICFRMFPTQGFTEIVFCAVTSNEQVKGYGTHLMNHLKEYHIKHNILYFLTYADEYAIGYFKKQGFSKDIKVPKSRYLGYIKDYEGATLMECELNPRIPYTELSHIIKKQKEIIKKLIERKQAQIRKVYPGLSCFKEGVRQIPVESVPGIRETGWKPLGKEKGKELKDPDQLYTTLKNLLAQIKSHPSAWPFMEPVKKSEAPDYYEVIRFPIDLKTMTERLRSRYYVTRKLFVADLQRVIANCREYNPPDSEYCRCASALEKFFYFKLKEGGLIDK
#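 Preincubate 20nM GCN5L2 with compound 15 min, RT → add 50uM ThioGlo1 + 75uM H3(1-25) + 70uM acetyl-CoA → read fluorescence 0 and 20 min. Primary qHTS; fluorescent artifacts likely.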
# PLK1 PBD block: qHTS for Inhibitors of PLK1-PDB (polo-like kinase 1 - polo-box domain): Primary Screen; Serine/threonine-protein kinase PLK1 (Homo sapiens), P53350; Plk1 PBD binding of FITC phosphopeptide, fluorescence polarization; Potency, µM, for inactives: max response, negative = inhibition, most hits filed as inhibitors; hit rate 2.8% among 360,000; further: potency means the concentration at half of the fitted maximal effect; series mostly up to about 57 µM; nearly all actives have a fitted effect of over 65% in size
# The depositor's hits bear a star; ? = inconclusive; . = not tested or not shown; [ ] = another dose, or the depositor's remark. A selection: hits, their analogues and other compounds. The true share with any hit is near 3.1%. Unless noted, the call rests on the fitted dose curve; in most records, active means well fitted curve in the direction sought with a large enough effect; inconclusive means small, poorly fitted or top-dose-only effect, or another doubt; inactive means no such curve, though single readings can be large; an effect the other way counts as inactive or inconclusive. Unless noted, on the % scale 0 is the no-effect control and ±100 the full control effect.
SMILES,GLS inh,VDR inh,PI4K2A inh,KAT2A inh,PLK1 PBD block
O=C(OCC(=O)N1N=C(c2ccc(Cl)cc2)CC1c1ccco1)c1cccnc1 (stereo unspecified),-6.9%,39.8µM*,-20.6,?,-30.0%
Cc1cccc(-c2ccc3ncnc(NCc4cccc(F)c4)c3c2)c1,.,.,.,-14.0%,.
CCOC(=O)c1ccc(NS(=O)(=O)c2ccc3[nH]c(=O)[nH]c3c2)cc1,9.3%,-19.4%,-0.2,-4.4%,11.9µM*
CN1c2ccsc2/C(=N/Nc2ccc(F)cc2)CS1(=O)=O,?,-7.7%,17.0,-9.5%,26.7µM*
CCOC(=O)C1=C(C)Nc2ccc(C)cc2S1,21.3%,?,-6.5,-17.1%,?
Cc1nc2ccccc2c(C)c1C(=O)c1ccccc1,-15.6%,-17.4%,-19.5,-2.1%,23.8µM*
CC1CCC/C(=N/Nc2nc3ccccc3s2)C1 (stereo unspecified),3.7%,-6.4%,0.4,-8.5%,29.9µM*
CCOc1ccc(CNCc2c(C(=O)O)c(C)n(Cc3ccc(C)cc3)c2C)cc1,12.7%,18.8%,-8.3,-2.8%,.
COCCn1c(SCC(=O)N2CCCCC2)nc2ccccc2c1=O,-2.6%,4.8%,-64.8*,14.7%,-1.7%
Cc1cc2nc3c(=O)[nH]c(=O)nc-3n(C)c2cc1C=O,.,-29.0%,.,28.2µM*,.
Cc1cc2nc3c(=O)[nH]c(=O)[nH]c3nc2c([N+](=O)[O-])c1N,20.2%,-23.8%,-23.5,?,13.4µM*
CC(C)N1CCCCC(NC(=O)c2cccc(F)c2)C1=O (stereo unspecified),.,.,1.8,.,.
CCCCCC(=O)NC(Cc1ccc(OC)c([N+](=O)[O-])c1)C(=O)O (stereo unspecified),0.5%,?,-0.2,1.6%,21.2µM*
C[C@@H]1CC(=O)NN=C1c1ccc(NN=C(C#N)C#N)cc1,.,.,-3.3,.,.
COc1ccc(CCNC(=O)c2ccc(Cn3c(SCc4ccccc4)nc4cccnc43)cc2)cc1,-4.6%,7.6%,-2.4,-8.9%,.
CSCCOC(=O)C1=C(C)Nc2ccc(C)cc2S1,8.0%,?,-2.5,-6.9%,18.9µM*
Cc1ccccc1N1CCN(CCc2nnc3n2CCCC3)CC1,.,.,-0.9,.,.
CCOC(=O)N1CCN(Cc2nc3cc(NC(=O)C(C)C)ccc3n2C(C)C)CC1,2.4%,1.0%,-4.9,-2.7%,.
COc1ccc(NC(=S)Nc2ccc(N)c([N+](=O)[O-])c2)cc1,62.1%,-0.9%,-52.7*,-10.4%,?
Cc1ccc2nc3c(nc2c1C)C(O)=C3O,?,?,-4.0,5.0%,10.6µM*
O=C1CCC(=O)N1CO,0.0%,9.4%,.,-5.9%,.
CC1(C)Oc2ccc(C(=O)N3CCCC3)cc2NC1=O,.,.,6.1,.,.
CC(/C=C1\SC(=S)N(NS(=O)(=O)c2ccc(C)cc2)C1=O)=C\c1ccccc1,12.2%,?,-2.2,?,18.9µM*
C/C(=N\NC(=O)Cc1csc(N2CCOCC2)n1)c1ccccc1,.,7.0%,3.7,1.8%,-2.4%
Cc1ccccc1-c1cncnc1NCc1cccnc1,.,50.1µM*,.,-28.8%,.
SMILES,GLS inh,VDR inh,PI4K2A inh,KAT2A inh,PLK1 PBD block
CCOC(=O)N1CCN(C(=O)C[C@@H]2C(=O)N3CCCC4=C3[C@@]2(C(=O)OCC)CCC4)CC1,.,.,-3.9,.,.
COc1ccc2c(CC(=O)OCC(=O)N3CCc4ccccc43)coc2c1,7.7%,?,-9.8,-2.3%,26.7µM*
O=C(/C=C/c1cccs1)N1CCN(c2ccc(O)cc2)CC1,7.08µM*,0.2%,-3.2,-10.0%,-11.4%
Cc1cc(NC(=O)CSc2nnc(Nc3ccccc3C)s2)no1,-20.4%,-14.6%,-1.6,-0.2%,21.2µM*
COc1ccc(N2CCN(CCC(=O)c3ccc4ccccc4c3)CC2)cc1,11.1%,70.8µM*,25.4,-5.6%,6.7µM*
CC(=O)c1nnn(-c2nc(C#N)nc(N3CCOCC3)n2)c1C,.,3.7%,.,.,.
NC(=O)C1CCN(c2ncc(Br)s2)CC1,.,.,-7.6,.,.
CCN(Cc1ccccc1)C(=O)CN1C(=O)COc2ccc(S(=O)(=O)N3CCCCCC3)cc21,-6.9%,-16.8%,-1.3,-5.4%,-5.6%
COc1ccc(CCCc2nnc(SCC(=O)Nc3ccc(Cl)cc3)o2)cc1,-2.0%,?,1.6,-0.5%,.
NC(N)=NS(=O)(=O)c1ccc(NC(=S)NC(=O)c2ccc3c(c2)OCO3)cc1,-1.3%,0.8%,-5.6,0.1%,23.8µM*
CCOc1ccccc1N1CC(C(=O)N2CCc3ccccc3C2)CC1=O (stereo unspecified),?,?,-4.9,-5.1%,3.36µM*
Cc1ccccc1-n1nnnc1SC1CCOC1=O (stereo unspecified),-9.9%,5.3%,6.3,-4.2%,-14.6%
CC(=O)N1C(=O)/C(=C2\SC(=S)N(NS(=O)(=O)c3ccc(C)cc3)C2=O)c2ccccc21,16.1%,2.0%,-4.9,-8.2%,16.8µM*
COc1ccc(-c2noc(C3CCCN(C(=O)Nc4cc(C)cc(C)c4)C3)n2)cc1 (stereo unspecified),.,.,2.6,.,.
C[C@H]1[C@@H](NC(=O)C(c2ccccc2)c2ccccc2)CC[C@@]23CCCN2C(=O)CCC[C@@H]13,.,.,-3.8,.,.
Cc1ccc(OCCn2cc(/C=N/NC(=O)c3ccncc3)c3ccccc32)cc1,-11.5%,8.4%,-3.2,-1.4%,15µM*
FC(F)(F)c1ccccc1Cc1c(-c2ccco2)nc2ccc(Br)cn12,?,.,-15.6,.,26.7µM*
Cc1nc2c(nnn2Cc2ccccc2Cl)c(=O)[nH]1,-0.4%,-5.5%,-2.2,-12.5%,2.7%
Cc1nn(-c2ccccc2)c(Cl)c1/C=C1\SC(=S)N(CCCCCC(=O)O)C1=O,8.4%,?,-0.5,-17.1%,23.8µM*
CCC(=O)Nc1nc(=S)ss1,3.8%,44.7µM*,-7.8,-19.6%,21.2µM*
COc1ccc(Cn2c(=O)c3c(nc(NCCO)n3C)n(C)c2=O)cc1,-5.2%,9.6%,4.2,0.4%,-8.2%
CCCCCSc1nc2c(cnn2-c2ccc(F)cc2)c(=O)[nH]1,7.0%,-21.6%,-1.2,-0.5%,26.7µM*
CCOc1ccc(C(=O)O/N=C(\N)c2ccccn2)cc1,1.8%,-13.6%,-87.9*,-10.3%,-5.5%
Cc1nc(NS(=O)(=O)c2ccc(N)cc2)nc(C)c1Br,15.5%,1.5%,.,-6.8%,.
Cc1ccc(S(=O)(=O)c2[nH]c(-c3ccccc3)nc2SCC(=O)O)cc1,19.9%,2.6%,-0.4,-5.3%,.
COc1cccc(NS(=O)(=O)c2cc(C)ccc2OC)c1,58.0%,?,-6.6,1.7%,8.44µM*

# Compound activity (PubChem)
